eLon inh: inhibitors of E. coli Lon protease. purified E. coli Lon protease, fluorescence polarization. inhibition, % at 7.94 µM. hit rate 0.42% among 360,000. AID 602123; in the data active means inhibition above about 13%, passing the limit was not always enough;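 further: 0% = enzyme with probe and DMSO and 100% = no enzyme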
Target sequence (P0A9M0 whole entry, looked up): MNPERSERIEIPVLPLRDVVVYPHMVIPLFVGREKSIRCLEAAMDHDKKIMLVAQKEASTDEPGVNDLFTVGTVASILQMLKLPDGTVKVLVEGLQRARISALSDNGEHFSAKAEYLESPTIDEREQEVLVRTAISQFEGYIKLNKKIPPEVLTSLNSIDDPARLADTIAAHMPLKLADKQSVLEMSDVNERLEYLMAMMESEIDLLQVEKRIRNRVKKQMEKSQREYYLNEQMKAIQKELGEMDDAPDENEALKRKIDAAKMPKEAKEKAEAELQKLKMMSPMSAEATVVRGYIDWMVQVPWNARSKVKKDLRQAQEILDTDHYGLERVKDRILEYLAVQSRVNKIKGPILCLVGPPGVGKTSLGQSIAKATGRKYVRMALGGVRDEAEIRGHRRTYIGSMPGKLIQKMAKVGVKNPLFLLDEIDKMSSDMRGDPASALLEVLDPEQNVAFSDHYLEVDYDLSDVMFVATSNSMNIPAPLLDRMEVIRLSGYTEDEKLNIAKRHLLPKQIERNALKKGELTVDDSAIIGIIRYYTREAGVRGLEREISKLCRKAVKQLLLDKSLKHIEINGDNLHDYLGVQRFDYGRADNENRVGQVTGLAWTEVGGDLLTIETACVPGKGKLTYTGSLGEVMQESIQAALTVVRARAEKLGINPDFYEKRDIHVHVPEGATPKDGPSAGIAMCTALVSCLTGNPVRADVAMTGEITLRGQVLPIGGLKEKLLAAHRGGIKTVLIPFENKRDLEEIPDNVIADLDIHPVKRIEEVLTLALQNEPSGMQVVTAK
Keap1-Nrf2 PPI: inhibitors of human Keap1-Nrf2 protein-protein interaction; Q14145; Keap1 Kelch-Nrf2 peptide fluorescence polarization, 1536-well; inhibition, % at 9.4 µM; hit rate 0.15% among 340,000; AID 504523; in the data active means inhibition above about 12%;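 further: human Keap1 Kelch domain with fluorescein labeled Nrf2 9mer peptide probe; 0% = neutral control wells and 100% = peptide positive control; higher means more block of Keap1 binding to Nrf2 peptide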
RTF Ca sens inh: cardiac RTF calcium desensitization. IANBD-labeled cardiac RTF, Ca2+ fluorescence. P19429+P45379. AID 493244. hit rate 0.12% among 340,000. inhibition, % at 7.15 µM;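 active means inhibition above the mean inhibition of all tested compounds plus 3 SD, cut at about 17% in these data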;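 further: assay run at fixed EC70 calcium of 1.6 mM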
cardiac RTF act: cardiac RTF calcium sensitization. IANBD-labeled TnC RTF fluorescence at EC20 calcium; 0% EC20 calcium, 100% full calcium. activation, % at 7.2 µM. hit rate 0.24% among 340,000. AID 493008;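 active means activation above the mean over all tested compounds plus 3 SD, cut at about 30% in these data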;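 further: rise in fluorescence read as greater calcium sensitivity of cardiac thin filaments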
C-LANA FP: KSHV C-LANA DNA binding inhibition; hit rate 0.078% among 340,000; MBP-C-LANA/FAM-LBS DNA binding, fluorescence polarization; inhibition, % at 9 µM;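 active means highest replicate inhibition at or above 60% at 9 µM, even if other replicates fall short; inactive means all replicates below 60% inhibition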;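 further: 0% = neutral control wells and 100% = 4 µM acridine orange control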
eLon confirm: E. coli Lon inhibition confirmation; purified E. coli Lon, fluorescence polarization; inhibition, % at 7.94 µM; shares compounds with eLon inh; hit rate 31% among 1,400; in the data active means inhibition above about 16%;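 further: 0% = enzyme with probe and DMSO and 100% = no enzyme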
* hit, by the source's call; / = no result shown; + = active, no number. The list is not random: actives were taken first. Their share in the collection is about 0.74%.

SMILES	eLon inh	Keap1-Nrf2 PPI	RTF Ca sens inh	cardiac RTF act	C-LANA FP	eLon confirm
CCCCN(CCCNC(=S)NCCCc1cnc[nH]1)c1ccc(Br)cn1	-2	/	/	/	/	/
COC(=O)c1[nH]c2cccc(OC)c2c1NC(=O)CCN1CCN(c2ccccc2OC)CC1	21*	4	3	-4	-2	6
COc1cccc(-c2oc3c(c2C#CC2(N)CCCCC2)C(O)CCC3)c1 (configuration not stated)	-1	/	/	/	/	/
CCN(CC)S(=O)(=O)c1ccc(C(=O)NCc2cccs2)cc1	19*	-8	-7	7	2	1
COc1ccc(NC(=O)Nc2ccc([N+](=O)[O-])cc2)cn1	20*	5	-5	-5	3	1
CCc1ccccc1Nc1nc(N)nc(CSc2nnc3ccccn23)n1	62*	-1	2	7	-1	-3
Cc1ccccc1OCC(=O)Nc1cccc(S(=O)(=O)NC2=NCCC2)c1	-3	3	4	5	0	/
Cc1noc(-c2ccccc2)c1NC(=O)Nc1ccc2nc([C@H]3C[C@H](O)[C@@H](CO)O3)[nH]c2c1	17*	/	/	/	/	2
CCCn1nc([N+](=O)[O-])c(C(C#N)c2nc3ccccc3o2)c(Cl)c1=O (configuration not stated)	-4	5	1	-9	2	/
CC(NC(=O)NC(=O)c1ccc(F)cc1)C1CC1 (configuration not stated)	26*	-1	0	-3	0	-4
CC(=O)C1=CCC(c2cccc3ccccc23)N(S(=O)(=O)c2ccc(C)cc2)C1 (configuration not stated)	-12	/	/	/	/	/
Cn1c(-c2ccccc2)c(C(=O)CCl)c2ccccc21	5	-6	-8	1	3	/
CCCNC(=O)c1ccc2c(=O)c(O)c(C)[nH]c2c1	1	5	-5	4	1	/
COC(=O)C1=C(C(=O)OC)C2C(C)=CC(C)=CN2C(C(=O)OC)=C1C(=O)OC (configuration not stated)	20*	-5	1	-5	3	13
CCOc1ccc(C=Nc2cccc3ncccc23)cc1	-4	1	-13	-5	2	/
COC(=O)C[C@H]1C[C@H]2c3cc(NC(=O)C4CCC4)ccc3O[C@H]2[C@H](CO)O1	-3	/	/	/	/	/
COc1ccc(-c2onc3ccc(Br)cc23)cc1	39*	9	-16	8	10	86*
CC(=O)NCCCNC(=S)NCCCN(Cc1ccc(Cl)cc1)c1ccc(Br)cn1	-7	/	/	/	/	/
CC(C)(O)C#Cc1ccc(N2C(c3ccsc3)=Cc3ccc(F)cc3C2c2c[nH]c3ccccc23)cc1 (configuration not stated)	7	/	/	/	/	/
O=C(O)c1ccc2c3c(cccc13)C(=O)N(c1ccccc1)C2=O	-8	-1	-1	3	5	/
C/C(=N\NC(=S)NCCc1ccccc1)c1cccs1	101*	-3	-13	7	13	57*
CCOC(=O)c1c(C(C)(C)C)oc2ccc(OCC#N)cc12	-2	2	-2	16	0	/
Cn1nc(C(C)(C)C)cc1C(=O)N1CCCCC1c1cc(C(=O)Nc2ccc(F)c(Cl)c2)no1 (configuration not stated)	2	/	/	/	/	/
CCOC(=O)C1(C)CCCN1C(=O)c1ccc(C(F)(F)F)nc1C (configuration not stated)	2	/	/	/	/	/
Oc1c(Br)cc(/C=N/n2c(-c3ccccc3)n[nH]c2=S)cc1Br	4	-3	0	1	-7	/
SMILES	eLon inh	Keap1-Nrf2 PPI	RTF Ca sens inh	cardiac RTF act	C-LANA FP	eLon confirm
O=S(=O)(Nc1cccc(S(=O)(=O)N2CCCC2)c1)c1ccc(Cl)cc1	101*	-3	0	1	-1	-4
CCOc1ccc(NC(=S)NC(=O)/C=C/c2ccco2)cc1	-11	-3	-4	3	2	/
COC(=O)c1cc2ccccn2c2c(C(=O)OC)c(C(=O)OC)cc1-2	0	-1	-4	3	2	/
NC(COCc1ccccc1)c1csc(Nc2ccc(C(=O)NCCO)cc2)n1 (configuration not stated)	-16	/	/	/	/	/
CCC(CC)C(=O)N(C)c1c(C)nc2c(OCCOc3ccc(F)cc3)cccn12	-4	/	/	/	/	/
Cc1ccc(-n2nc3c(=O)n(CC(=O)NCCc4ccco4)nc(C)c3c2C)cc1	36*	-8	-5	0	0	-2
c1cc2ccc3ccc(CN4CCOCC4)c4ccc(c1)c2c34	17*	-5	-3	2	0	2
CC(OC(=O)c1ccc(C(C)(C)C)cc1)C(=O)NC1CCCCC1C (configuration not stated)	2	2	-13	-2	0	/
COc1ccc(CN2CCNC(=O)C2CC(=O)NCc2csc(C)n2)c(F)c1 (configuration not stated)	19*	-7	4	-4	3	4
O=[N+]([O-])c1ccc(-c2ccc(/C=N/c3c(-c4ccco4)nc4ccccn34)o2)cc1	80*	-2	4	3	0	18*
S=c1[nH]nc(-c2ccccn2)n1/N=C/c1ccc(Cl)cc1	18*	2	-3	-5	4	-2
Cc1ccc(-c2nc3ccccc3nc2-c2ccccc2)cc1	-9	-4	-6	-2	-3	/
Cc1c(N/C(=N/S(=O)(=O)c2cc([N+](=O)[O-])ccc2Cl)c2ccccc2)c(=O)n(-c2ccccc2)n1C	19*	0	-15	-3	-2	-11
Cc1cccc(C(=O)NN2S(=O)(=O)c3ccccc3S2(=O)=O)c1	17*	-8	-3	5	-1	0
FC(F)(F)c1nc2nc(Cl)c(Cl)nc2n1CCCN1CCOCC1	31*	/	/	/	/	9
CCN(CC(=O)NCc1cccs1)C(=O)c1ccc(S(=O)(=O)Nc2cccc(C)c2C)cc1	+	-3	2	3	-2	-17
COc1cc(/C=C/CN2CCC(C(=O)NC(c3ccc(F)cc3)c3ccc4ccccc4n3)CC2)ccc1OC(C)=O (configuration not stated)	26*	/	/	/	/	1
CCN(CC(=O)Nc1ccccc1C(F)(F)F)C(=O)c1cc(-c2ccccc2)nn1-c1ccccc1	-3	/	1	-5	/	/
CCCN(CC(=O)Nc1cc(C)on1)CC(=O)Nc1ccccc1C	60*	1	2	-9	0	0
Cc1ccc(NC2=CC(=O)CC(C)(C)C2)c(N)c1	79*	-4	0	-2	-1	-13
CC(C)c1ccc(Nc2c([N+](=O)[O-])c(=O)n(C)c3ccccc23)cc1	-5	0	4	-5	1	/
O=C(CS(=O)(=O)c1cn(Cc2ccc(Cl)cc2)c2ccccc12)N1CCCCC1	17*	-8	-6	4	0	5
CCOC(=O)/C(C#N)=C\c1cc(C)n(-c2ccccc2)c1C	-2	0	-12	4	-2	/
c1cc2c3c(cccc3c1)C(N1CCCCC1)=N2	27*	3	-8	-4	3	52*
CC(=O)Nc1cccc(NC(=O)CSc2nc(=O)n(CCN3CCOCC3)c3c2CCC3)c1	105*	-2	-6	-3	-1	-114
Cc1cc(=O)n(CC(=O)NCCN2CCOCC2)c2c1c(C)nn2-c1ccccc1	17*	-1	0	-1	-1	-1
CCCc1cc(=O)oc2c(CN3CCCC3)c(O)c(Cl)cc12	22*	3	-10	4	4	-13
CCN1CCN(c2cc(N3CCN(C(=O)c4ccco4)CC3)c3c4c(onc24)-c2ccccc2C3=O)CC1	10	-24	3	2	-23	/
CCOC(=O)N1CCC(NC(=O)Cn2c3c(c(-c4ccccc4Cl)cc2=O)CCC3)CC1	20*	1	0	4	-2	-9

Bioassay records (PubChem)
